In all, about 2,300 compounds went through this assay and about 1,000 (43%) were called active.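 Rule for the calls: active = compounds inhibiting the enzyme by at least 50% at 15 µM in any one of the replicates; inactive = the rest.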 So high a share suggests a set chosen from earlier hits. A selection follows.
These compounds were tested against Fatty acid synthase (Homo sapiens) (UniProt P49327) (assay: FAS thioesterase domain inhibitors, confirmation, biochemical, fluorescence intensity, single concentration (AID 624325;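 note: 0% = enzyme with DMSO only and 100% = wells lacking enzyme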)). Conditions: recombinant FAS-TE, OMFH fluorogenic substrate, at 15 µM, hits give high values.
Chain of Fatty acid synthase (Homo sapiens) (P49327 whole entry, looked up, the tested form may be a part): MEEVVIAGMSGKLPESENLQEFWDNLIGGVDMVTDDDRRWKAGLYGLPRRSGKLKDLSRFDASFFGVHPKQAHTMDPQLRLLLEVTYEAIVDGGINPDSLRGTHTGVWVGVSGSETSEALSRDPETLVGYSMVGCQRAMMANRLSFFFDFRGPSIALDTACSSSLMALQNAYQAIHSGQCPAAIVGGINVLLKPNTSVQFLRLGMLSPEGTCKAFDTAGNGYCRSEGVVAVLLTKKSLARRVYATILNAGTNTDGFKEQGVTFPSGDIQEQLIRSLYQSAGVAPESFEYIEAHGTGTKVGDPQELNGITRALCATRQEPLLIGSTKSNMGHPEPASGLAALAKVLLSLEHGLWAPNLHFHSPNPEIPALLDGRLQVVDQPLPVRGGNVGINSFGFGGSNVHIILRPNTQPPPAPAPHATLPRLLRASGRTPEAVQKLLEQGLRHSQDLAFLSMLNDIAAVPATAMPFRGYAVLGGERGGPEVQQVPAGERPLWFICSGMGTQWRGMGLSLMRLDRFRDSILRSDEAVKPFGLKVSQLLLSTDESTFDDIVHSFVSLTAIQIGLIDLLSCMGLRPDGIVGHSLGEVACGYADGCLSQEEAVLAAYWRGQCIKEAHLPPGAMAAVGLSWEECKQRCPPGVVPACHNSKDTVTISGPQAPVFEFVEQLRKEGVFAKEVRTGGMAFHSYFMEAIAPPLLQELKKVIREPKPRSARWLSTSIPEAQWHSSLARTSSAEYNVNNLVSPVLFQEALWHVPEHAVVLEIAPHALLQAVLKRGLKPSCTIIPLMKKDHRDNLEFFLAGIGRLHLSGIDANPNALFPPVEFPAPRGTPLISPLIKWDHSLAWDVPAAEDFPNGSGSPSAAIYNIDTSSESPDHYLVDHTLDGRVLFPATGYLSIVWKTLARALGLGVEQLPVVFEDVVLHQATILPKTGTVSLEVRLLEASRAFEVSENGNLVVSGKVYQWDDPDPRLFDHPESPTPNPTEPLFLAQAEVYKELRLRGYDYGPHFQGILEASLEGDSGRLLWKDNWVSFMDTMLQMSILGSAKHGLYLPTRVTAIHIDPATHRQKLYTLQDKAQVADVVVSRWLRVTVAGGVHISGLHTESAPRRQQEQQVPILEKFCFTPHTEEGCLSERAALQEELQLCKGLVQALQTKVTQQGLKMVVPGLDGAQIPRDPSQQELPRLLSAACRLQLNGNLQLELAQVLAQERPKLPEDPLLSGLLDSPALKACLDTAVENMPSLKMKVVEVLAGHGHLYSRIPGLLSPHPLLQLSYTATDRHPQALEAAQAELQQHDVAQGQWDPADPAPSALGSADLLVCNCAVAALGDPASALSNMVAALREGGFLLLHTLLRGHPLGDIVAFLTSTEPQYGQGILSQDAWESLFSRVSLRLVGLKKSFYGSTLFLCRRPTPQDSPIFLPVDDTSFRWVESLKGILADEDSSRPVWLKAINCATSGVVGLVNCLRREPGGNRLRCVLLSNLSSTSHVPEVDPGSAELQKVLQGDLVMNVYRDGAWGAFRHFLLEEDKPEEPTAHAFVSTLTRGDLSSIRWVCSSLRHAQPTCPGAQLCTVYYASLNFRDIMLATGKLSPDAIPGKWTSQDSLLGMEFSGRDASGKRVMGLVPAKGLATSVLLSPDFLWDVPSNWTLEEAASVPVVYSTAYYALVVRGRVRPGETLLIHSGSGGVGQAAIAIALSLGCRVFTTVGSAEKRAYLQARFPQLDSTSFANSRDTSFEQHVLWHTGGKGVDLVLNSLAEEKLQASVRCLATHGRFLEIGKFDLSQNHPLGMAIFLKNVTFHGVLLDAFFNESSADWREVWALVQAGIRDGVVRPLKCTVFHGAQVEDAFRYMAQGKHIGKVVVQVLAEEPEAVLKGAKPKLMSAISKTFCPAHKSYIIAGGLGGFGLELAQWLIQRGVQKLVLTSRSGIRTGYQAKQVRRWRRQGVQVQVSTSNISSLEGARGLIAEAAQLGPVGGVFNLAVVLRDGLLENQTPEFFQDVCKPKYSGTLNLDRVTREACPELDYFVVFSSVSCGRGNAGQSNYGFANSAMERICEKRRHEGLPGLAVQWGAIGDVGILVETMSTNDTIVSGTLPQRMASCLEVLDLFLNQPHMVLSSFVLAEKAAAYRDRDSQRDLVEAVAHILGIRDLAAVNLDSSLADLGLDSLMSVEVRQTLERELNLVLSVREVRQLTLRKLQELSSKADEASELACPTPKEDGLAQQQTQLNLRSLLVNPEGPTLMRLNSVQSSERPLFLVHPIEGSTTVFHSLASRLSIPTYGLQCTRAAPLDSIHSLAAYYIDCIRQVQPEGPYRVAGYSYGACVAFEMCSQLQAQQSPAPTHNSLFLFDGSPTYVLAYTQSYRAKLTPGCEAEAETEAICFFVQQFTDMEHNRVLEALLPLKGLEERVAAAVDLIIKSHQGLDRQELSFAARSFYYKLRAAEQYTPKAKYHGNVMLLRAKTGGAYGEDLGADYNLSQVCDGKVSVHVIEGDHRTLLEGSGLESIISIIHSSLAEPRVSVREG
For `CCOC(=O)[C@]12Cc3ccccc3[C@H]1N(C1CCCCC1)C(=O)c1cc(OC)ccc12`, the inhibition was 53% (active).
`COc1cccc(C(c2nnnn2-c2ccc3c(c2)OCCO3)N2CCC3(CC2)C(=O)NCN3c2ccccc2)c1OC` (stereo not drawn) was tested, and the inhibition was 8.72% (inactive).
With `COc1ccc(-n2nnnc2C(c2cccc3ccccc23)N2CCC(n3c(=O)[nH]c4ccccc43)CC2)cc1` (stereo not drawn) the inhibition was 34.4% (inactive).
